HSP90 inh: HSP90 refolding inhibition in rabbit reticulocyte lysate | luciferase refolding luminescence, 3 h | inhibition, % at 5.6 µM | 290,000 tested, 0.91% active | AID 1789;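 active = inhibition above the screen-wide mean plus 3 SD, computed separately per campaign, cut at about 16% in these data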;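 also: 0% = DMSO wells and 100% = 60 µM geldanamycin wells; inhibitors lower the luminescence because luciferase stays unfolded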
C8 TRAIL sens: caspase-8 TRAIL sensitization | AID 624354 | NB7+C8 cells + TRAIL, ATPlite viability luminescence | 360,000 tested, 1% active | inhibition (viability loss, TRAIL sensitization), % at 10 µM;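 active = compounds causing at least 50% loss of cell viability in the single-dose screen, relative to plate controls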
TROY signal inh: TROY signaling inhibition. Q293 LMP1-TROYcd NF-kB luciferase reporter, 4 h. inhibition, % at 10 µM. 360,000 tested, 0.98% active;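 active = compounds whose plate-normalised and pattern-corrected inhibition of the luciferase reporter signal at the single screening dose is 50% or more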
PPC-1+TRAIL kill: compounds killing PPC-1 cancer cells with TRAIL present (potentiator screen, no TRAIL-free arm); PPC-1 cells + TRAIL, ATPLite viability luminescence; cell killing (% activity), % at 4 µM or 5 µM; 220,000 tested, 0.41% active;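 active = cell killing above 50% in the first pass at 4 µM, then a duplicate retest at 5 µM averaging 50% or more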;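 also: plate controls were cells with TRAIL plus DMSO for no effect and medium-only wells lacking cells for full effect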
TWEAK-Fn14 inh: inhibitors of TWEAK-Fn14 interaction signaling. TWEAK-stimulated Fn14 reporter cells, luciferase luminescence, 8 h. inhibition, % at 10 µM. 360,000 tested, 2% active; in the data active = inhibition above about 50%
Platelet DG rel: platelet dense granule release activity. human platelet-rich plasma, SFLLRN dense granule ATP release, luminescence. inhibition, %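 (compounds screened at 7.5 µM in platelet-rich plasma)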. 300,000 tested, 0.22% active. AID 1663;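 active = mean replicate score, as percent of positive control, at or above 50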
Starred values were filed as active, the others as inactive; x = not tested or not shown. In the library only some 3.5% were active in any assay of this set; here they are far more common.

SMILES	HSP90 inh	C8 TRAIL sens	TROY signal inh	PPC-1+TRAIL kill	TWEAK-Fn14 inh	Platelet DG rel
O=C(/C=C/Nc1ccccc1F)c1ccc(Br)cc1	-3.6	68.0*	-7.2	40.4	44.9	2.2
COC1=CC(=O)C(O)=C(CCCCCCC/C=C/CCCCCCCC2=C(O)C(=O)C=C(OC)C2=O)C1=O	x	-4.4	61.5*	x	85.0*	7.8
CC1(C(=O)Nc2ccc3c(c2)OCCO3)CN(S(C)(=O)=O)CC(=O)N1Cc1cccc(C(F)(F)F)c1 (stereo not given)	x	1.8	x	x	x	x
CC(C)(C)OC(=O)NCCCCCc1cn([C@@H](CO)C(=O)NCCCCCCCCCCC(=O)N2CCN(C(=O)OC(C)(C)C)CC2)nn1	x	59.8*	73.3*	x	103.3*	x
Cc1cc(C)n(CCNc2nc3nonc3nc2N2CCCCC2)n1	-2.6	14.8	9.9	5.7	-7.7	0.9
CCOCCCn1c(SCc2nc3ccccc3s2)nc2ccccc2c1=O	0.4	25.5	52.5*	29.3	73.3*	-5.4
Cc1ccc(S(=O)(=O)c2nc(NN(C)C)sc2Cl)cc1	2.2	-1.2	-5.8	15.2	8.1	-1.0
CC(=N\Nc1ccccc1)/C(=N/O)C(=O)Nc1ccccc1	-3.0	-11.2	12.9	3.0	0.2	0.8
CCC1CCCCN1C(=O)/C=C/c1ccc2c(c1)OCO2 (stereo not given)	-4.0	5.1	-14.1	x	-10.6	-1.7
CC(=O)N1CCOc2ccc(S(=O)(=O)Nc3ccc(Cl)cn3)cc21	-2.3	3.6	53.6*	x	0.9	12.9
O=C(c1cc(-c2ccc(Cl)c(Cl)c2)on1)N1CCCCCC1	-1.5	6.2	-27.3	x	-18.7	-13.7
CCCCC(=O)NC(c1ccccc1)c1ccc2cccnc2c1O (stereo not given)	15.9	32.5	11.1	x	20.3	-1.3
O=C(O)c1ccc2cc(-c3ccccc3)[nH]c2c1	x	5.4	40.5	x	97.8*	14.1
CCc1ccccc1N(CC(=O)N1CCCCCC1)S(C)(=O)=O	-0.8	3.2	-1.5	x	-3.9	12.4
CCCOc1ccc(-c2nc(SCc3ccccc3)[nH]c(=O)c2C#N)cc1OC	-4.2	-3.3	51.4*	x	-23.7	-1.8
COc1cc2ccnc(C=O)c2cc1OC	x	32.5	2.4	x	55.9*	x
CCOc1ccc(S(=O)(=O)Nc2cc(SCC(=O)O)c(O)c3ccccc23)cc1	3.6	34.6	54.5*	x	31.6	-1.1
CN(C)CCCN(C(=O)CCOc1ccccc1)c1nc2ccc(F)cc2s1	-2.1	6.2	33.5	34.7	60.8*	x
COc1cc(F)ccc1-c1csc(C(O)c2ccc(F)cc2)n1 (stereo not given)	x	-9.1	-14.2	x	-13.9	x
CC(C)c1ccc(NC(=S)Nc2ccc3cn[nH]c3c2)cc1	10.2	-0.9	52.8*	15.5	-2.4	-0.6
CN(C)c1ccc(/C=N/NC(=O)c2ccco2)cc1	5.4	66.1*	25.6	41.0	41.5	17.1
Cn1nc(-c2ccc(OCC(=O)Nc3ccccc3)cc2)c2ccccc2c1=O	-0.1	6.1	15.5	11.0	53.1*	0.7
O=C(COc1ccc(Cl)cc1)NCCCNC(=O)c1ccncc1	1.1	-0.8	5.3	x	0.9	7.1
c1ccc2c(c1)OCC(CNc1ncnc3sccc13)O2 (stereo not given)	-1.2	34.6	-0.2	25.8	50.7*	23.8
CCCn1c(=O)c2c(nc3n2CCCN3Cc2ccccc2)n(C)c1=O	-4.6	-14.2	12.1	x	-1.9	7.4
SMILES	HSP90 inh	C8 TRAIL sens	TROY signal inh	PPC-1+TRAIL kill	TWEAK-Fn14 inh	Platelet DG rel
COc1cc(-c2nc(-c3ccccn3)no2)cc(OC)c1OC	-0.1	-8.7	-62.2	11.7	-32.4	2.0
COc1ccc(/C=C/C(=O)NC(=S)Nc2ccccn2)cc1	-1.4	50.8*	-38.8	x	-16.1	-1.3
Cc1ccc(C(C)C)c(OCC(=O)Nc2sc3c(c2C#N)CC(C)(C)NC3(C)C)c1	1.9	12.9	47.4	x	50.1*	17.6
CCc1ccccc1Nc1ccc(C(=O)O)cc1N	2.1	-2.3	-2.0	1.3	-1.0	0.8
COc1cc(OC)c(N(C)S(=O)(=O)c2cccc(C(=O)OCC(=O)c3c[nH]c4ccccc34)c2)cc1Cl	5.3	25.6	44.8	13.8	96.1*	-3.1
C=CCn1c(N)c(C(=O)NCC2CCCO2)sc1=S (stereo not given)	7.3	-1.4	-14.0	1.4	-15.0	-7.1
C#CCN1C(=O)S/C(=C/C=C/c2ccc(N(C)C)cc2)C1=O	21.0*	21.1	-49.6	23.3	-21.4	x
C[C@@H]1CN([C@@H](C)CO)C(=O)CCCn2nncc2CO[C@H]1CN(C)C(=O)Cc1ccccc1	x	-14.0	-4.4	x	-0.5	x
CCCCC[C@H](O)/C=C/C1C(=O)C=C[C@H]1C/C=C\CCCC(=O)OC (stereo not given in full)	x	10.9	12.2	x	58.5*	x
CC(C)S(=O)(=O)C1=NSC2=NC(=O)/C(=C\c3ccc(-c4ccccc4)o3)C(=N)N21	1.0	-0.1	17.0	20.3	12.2	-0.2
CC1=C(C(=O)N(C)C)CC(CC(=O)NC2CCCCC2)C(=O)N1Cc1ccccc1 (stereo not given)	x	4.8	15.4	x	2.1	x
CCSc1nc(-c2ccccc2)c(C#N)c(=O)[nH]1	0.9	-19.6	3.8	5.3	6.8	7.1
COc1ccc(/C=N/OCC(=O)NC(c2ccccc2)c2ccccc2)cc1OC	3.6	27.6	25.5	16.6	51.8*	3.3
CN(C(=O)Cn1nnc(-c2cccc(C(F)(F)F)c2)n1)C1CCCCC1	2.2	-1.9	17.4	26.4	-3.4	69.6*
O=C(O)C1=C[C@@H](c2ccccc2)C[C@@H](OCc2ccc(CO)cc2)O1	2.5	-1.6	-6.5	13.9	-3.4	5.1
CC1CN/C(=C\C(=O)c2ccccc2)C(=O)N1 (stereo not given)	1.9	1.6	-3.8	24.1	0.7	-2.7
O=c1c2ccccc2nc(N/N=C/c2c(O)ccc3ccccc23)n1O	1.5	70.7*	1.8	20.7	23.6	14.0
Cc1cc(Br)cn2c(Cc3ccsc3)c(-c3cccc(Cl)c3)nc12	x	-8.0	19.3	x	14.3	x
CCN1CCN(Cc2ccc(NC(=O)c3ccc(C)c(NC(=O)c4c[nH]c5cc(C(F)(F)F)ccc5c4=O)c3)cc2C(F)(F)F)CC1	x	94.8*	-2.7	26.9	-48.8	3.4
O=[N+]([O-])c1cc(S(=O)(=O)NCCN2CCOCC2)ccc1Sc1nnnn1-c1ccccc1	1.4	17.5	21.6	-4.8	89.2*	-0.4
CNC(=O)c1sc(N2N=C3/C(=C\c4ccccc4)CCCC3C2c2ccccc2)nc1C (stereo not given)	x	15.0	48.1	x	83.6*	x
O=C(Nc1nnc(-c2cc(Cl)ccc2Cl)o1)c1ccco1	x	51.8*	-38.3	x	-22.4	x
O=C1CCC(C(=O)O)N1 (stereo not given)	-2.1	2.7	-0.7	x	4.0	-1.9
Cc1csc(NC(=O)Cc2ccc(Br)cc2)n1	0.1	-18.8	-6.1	x	-3.7	-2.1

High-throughput results: PubChem, several laboratories
